Experimental data reported in PubChem BioAssay AID588489 (Sanford-Burnham Center for Chemical Genomics, 2011).
Out of some 360,000 compounds screened, about 1,300 (0.36%) were called active. Rule as the data show it: active = inhibition above about 35% (passing the limit was not always enough); inactive = the rest. For the sample, actives were picked, then their nearest neighbours and some compounds at random.

The compounds below were run against Polyadenylate-binding protein 1 (Homo sapiens) (UniProt P11940) (assay: inhibitors of PABP1 MLLE–PAM2 peptide binding, primary screen, biochemical, fluorescence polarization, FITC-PAM2, GST-MLLE (AID 588489;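 also: plate controls were DMSO wells with GST-MLLE for no effect and wells lacking GST-MLLE protein for full effect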)). Settings: at 20 µM, active compounds read high.
Sequence of Polyadenylate-binding protein 1 (Homo sapiens) (P11940 whole entry, looked up): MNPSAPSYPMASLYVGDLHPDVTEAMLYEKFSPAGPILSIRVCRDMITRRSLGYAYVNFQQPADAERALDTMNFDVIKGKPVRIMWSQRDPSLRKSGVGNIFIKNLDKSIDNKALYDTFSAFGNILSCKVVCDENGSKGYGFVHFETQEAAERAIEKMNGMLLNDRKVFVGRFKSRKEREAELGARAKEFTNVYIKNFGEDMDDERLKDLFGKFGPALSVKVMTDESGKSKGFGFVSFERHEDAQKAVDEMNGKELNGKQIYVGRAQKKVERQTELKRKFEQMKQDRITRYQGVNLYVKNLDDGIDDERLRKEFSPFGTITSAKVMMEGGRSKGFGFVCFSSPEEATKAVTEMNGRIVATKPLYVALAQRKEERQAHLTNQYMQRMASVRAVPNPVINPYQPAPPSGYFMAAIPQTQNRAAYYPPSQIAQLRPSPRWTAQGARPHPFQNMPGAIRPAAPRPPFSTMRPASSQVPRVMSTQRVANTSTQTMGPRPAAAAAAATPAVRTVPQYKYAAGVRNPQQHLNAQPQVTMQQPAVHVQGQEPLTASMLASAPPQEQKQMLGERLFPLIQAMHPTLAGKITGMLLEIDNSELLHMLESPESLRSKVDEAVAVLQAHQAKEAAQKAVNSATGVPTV

| SMILES | inhibition |
| --- | --- |
| CC(=O)Nc1ccc(S(=O)(=O)Oc2ccc(Br)cc2C(=S)N2CCOCC2)cc1 | 5.89% (inactive) |
| COc1ccc(NS(=O)(=O)c2ccc(F)cc2F)cn1 | -1.17% (inactive) |
| COc1ccccc1/C=C1\SC(=O)N(CCC(=O)N(C)C2CCS(=O)(=O)C2)C1=O (stereo not given) | 15.8% (inactive) |
| COCC(C)N=CC1=C(O)CC(C)(C)CC1=O (stereo not given) | 6.93% (inactive) |
| O=C(CSC1=Nc2ccccc2C2=NC(CC(=O)NCc3ccco3)C(=O)N12)NCc1ccco1 (stereo not given) | 38.7% (active) |
| C/C=C/c1ccc(OCCCCN2CCC(C)CC2)c(OC)c1 | -4.4% (inactive) |
| O=C(Cn1cnc2c(OCc3ccccc3)ncnc21)NCc1nc2ccccc2[nH]1 | 6.52% (inactive) |
| CCOC(=O)N1CCN(C(=O)C2CCN(c3ncnc4c3sc3cccc(F)c34)CC2)CC1 | -13.7% (inactive) |
| O=C1CSC(c2cccc(F)c2)N1c1ccc(O)cc1 (stereo not given) | 1.39% (inactive) |
| CS(=O)(=O)N(CC(=O)N/N=C/c1ccccn1)c1ccc(Oc2ccccc2)cc1 | 1.62% (inactive) |
| COc1ccc(-c2cc(C3CCN(c4ncccc4[N+](=O)[O-])CC3)[nH]n2)cc1 | 6.76% (inactive) |
| Cc1sc2ncn(CC(=O)NCCCC(=O)NCc3ccc(F)cc3)c(=O)c2c1C | -10.9% (inactive) |
| CCc1ccc2c(c1)C1(NN=C(c3ccccc3)S1)C(=O)N2 (stereo not given) | 45.2% (active) |
| Cc1nn(C)c(Oc2ccc(Cl)cc2)c1C=O | -2.27% (inactive) |
| COc1cccc(NC(=O)CN(C)C(=O)Cc2ccc(Cl)cc2Cl)c1 | -1.03% (inactive) |
| CN(C(=O)CN1C(=O)S/C(=C\c2ccccc2F)C1=O)C1CCS(=O)(=O)C1 (stereo not given) | 34% (inactive) |
| CC(=O)Nc1ccc(N2C(=O)CC(Sc3nccc(C)n3)C2=O)cc1 (stereo not given) | 20.5% (inactive) |
| CCCCC(=O)NC(c1ccc(OC)c(OC)c1)c1ccc2cccnc2c1O (stereo not given) | 5.41% (inactive) |
| Cc1cc([N+](=O)[O-])c(N2CCC[C@@H]2C(=O)O)c([N+](=O)[O-])c1 | 11.4% (inactive) |
| COc1ccc(C)cc1NC(=S)N1CCOCC1 | -27.2% (inactive) |
| Cc1cccc(CC(=O)N2CCN=C2SCc2ccc([N+](=O)[O-])cc2)c1 | 40.2% (active) |
| C=C1c2cccc(OC)c2O[C@H](C(=O)OCC)[C@@H]1CCCCCC | -73.6% (inactive) |
| Cc1ccnc(SC2CC(=O)N(c3ccccc3)C2=O)n1 (stereo not given) | 38.2% (active) |
| CC(C)=CCN1CCN(Cc2cc3ccccc3[nH]2)CC1CCO (stereo not given) | -5.44% (inactive) |

| SMILES | inhibition |
| --- | --- |
| COc1ccc(NC(=O)c2c(C)oc3c2CCCC3)cc1 | 6.57% (inactive) |
| O=C1CCCC(O)=C1N=Nc1ccc2ncsc2c1 | 45.2% (active) |
| CCc1nc2cccnc2n1-c1ccc(C(=O)O)cc1 | 58.3% (active) |
| CC(C)CCn1cnc2c1c(=O)n(CC(=O)NC(N)=O)c(=O)n2Cc1ccccc1 | -0.54% (inactive) |
| Cc1ccc(C2=NN(C)c3nc4ccccc4n3C2)cc1 | -3.04% (inactive) |
| O=C(CSc1ccsc1[N+](=O)[O-])N1CCCCC1 | -4.37% (inactive) |
| O=C(Cc1ccc(F)cc1)N1CCN=C1SCc1cccc([N+](=O)[O-])c1 | -6.14% (inactive) |
| COc1cc2c(cc1NC(=O)COC(=O)/C=C/c1ccccc1)oc1ccccc12 | 11% (inactive) |
| C=CCC(NCCCO)c1cccc(OC)c1OC (stereo not given) | 9.54% (inactive) |
| O=S(=O)(NCc1ccccn1)c1ccc(Br)s1 | -6.68% (inactive) |
| O=C(CN1C(=O)COc2ccc(Cl)cc21)N1CCOCC1 | 8.9% (inactive) |
| COC(=O)C1=C(Nc2ccc(C)cc2)C=C(C)C(C(=O)OC)C1c1ccc(F)cc1 (stereo not given) | -12% (inactive) |
| Cc1cc(C(F)F)n2nc(C(=O)Nc3ccc(S(=O)(=O)NC45CC6CC(CC(C6)C4)C5)cc3)nc2n1 | 0.98% (inactive) |
| O=S(=O)(NC(=S)Nc1ccccc1)c1ccc(F)cc1 | 33.4% (inactive) |
| Cc1ccc(C(=O)N/N=C\c2cc(Br)c(Br)o2)cn1 | 69.9% (active) |
| Cc1cc(C)cc(C(=O)N2CCN=C2SCc2ccc([N+](=O)[O-])cc2)c1 | 34.7% (inactive) |
| Cc1cccc(-n2nc3c(c2NC(=O)c2cc4ccccc4o2)CS(=O)(=O)C3)c1 | 2.88% (inactive) |
| COC(=O)C1=C(C(=O)OC)C(c2cc([N+](=O)[O-])ccc2O)c2sc(=O)[nH]c2S1 (stereo not given) | 40.3% (active) |
| O=C(NC1(C(F)(F)F)N=C2SCCN2C1=O)c1ccco1 (stereo not given) | 35.9% (inactive) |
| OC(c1ccc(Cl)cc1)C(CN1CCOCC1)c1ccccc1 (stereo not given) | -5.53% (inactive) |
| Cc1cccc(NC(=O)CSc2nc3c(c(=O)[nH]2)CCCC3)c1C | -11.1% (inactive) |
| CNc1nccc(-c2ccc(Cl)cc2)c1C#N | 11.5% (inactive) |
| Cc1cccc(NC(=O)CSC(N)=O)c1C | 38.8% (active) |
| CC(C)(C)[C@H]1C=C(C(=O)NCc2ccccc2)O[C@@H](OCc2ccc(CO)cc2)C1 | -0.14% (inactive) |

| SMILES | inhibition |
| --- | --- |
| COc1c(F)c(F)c(-c2csc(N)n2)c(F)c1F | 41% (active) |
| O=Cc1c(Cl)cccc1Cl | 9.74% (inactive) |
| CCOC(=O)c1c(C)[nH]c(C2=NNC(=NC(C)COC)SC2)c1C (stereo not given) | -90.6% (inactive) |
| CCOC(=O)CSc1nc(C)c(Oc2ccc(Cl)cc2Cl)c(=O)[nH]1 | -8.63% (inactive) |
| Cn1nnc(NC(=S)NC(=O)c2ccccc2)n1 | 26.2% (inactive) |
| COc1ccc(C(c2nnnn2C2CCCC2)N2CCN(C/C=C/c3ccccc3)CC2)cc1 (stereo not given) | 9.42% (inactive) |
| Cc1cc2cc(CNC(=O)c3cccs3)ccc2[nH]1 | 38% (inactive) |
| CCOC(=O)CN1C(=O)C(O)(CC(=O)c2ccccn2)c2ccccc21 (stereo not given) | 11.1% (inactive) |
| CCOC(=O)N1CCN(C(c2cccnc2)c2ccc3cccnc3c2O)CC1 (stereo not given) | 37.9% (active) |
| COC(=O)c1c(C)[nH]c(C)c1-c1ccc([N+](=O)[O-])cc1 | -2.95% (inactive) |
| Cc1ccc(C)c(NC(=S)NNC(=S)Nc2ccc(C(C)C)cc2)c1 | 30.8% (inactive) |
| CCc1c(Nc2ccccc2C)nc(N)[nH]c1=O | -2.64% (inactive) |
| COc1cccc(C2SCC(=O)N2c2cccc(C)c2)c1OC (stereo not given) | 20.4% (inactive) |
| C=CCNC(=S)NNC(=O)c1ccc(Br)o1 | -45.2% (inactive) |
| CCCCNC(=O)C1(c2ccc(OC)cc2)CCOCC1 | -4.07% (inactive) |
| COc1ccc(C(=O)C[n+]2ccc(N)c(C)c2C)cc1 | -11.1% (inactive) |
| COc1ccc2c(c1)C(NS(=O)(=O)OCC(Cl)(Cl)Cl)CCC2 (stereo not given) | -0.88% (inactive) |
| CCOC(=O)c1c(NC(=O)C2(C)Cc3ccccc3C(=O)O2)sc2c1CCCC2 (stereo not given) | 38.6% (active) |
| CCOc1ccccc1NC(=S)NC(=O)CCc1ccccc1 | 17.8% (inactive) |
| COc1ccc(Nc2cc(Cl)ccc2C(=O)O)cn1 | 41.8% (active) |
| NC(CSC12CC3CC(CC(C3)C1)C2)C(=O)O (stereo not given) | 11.7% (inactive) |
| O=C(COC(=O)/C=C/c1nc2ccccc2s1)Nc1ccccc1Oc1ccccc1 | -5.84% (inactive) |
| COCCNC(=O)CSc1nc(N)c(NC(=O)c2ccco2)c(=O)[nH]1 | -1% (inactive) |
| COC(=O)N/N=C/c1c[n+]([O-])c2ccccc2[n+]1[O-] | 41.1% (active) |

| SMILES | inhibition |
| --- | --- |
| COc1ccc(C(C#N)Nc2ccc(C)cc2)cc1 (stereo not given) | -0.36% (inactive) |
| O=C(CSC(=S)N1CCCCC1)c1c(F)cccc1F | -3.59% (inactive) |
| COCCOC(=O)c1sc(=S)n(CCOC)c1N | 49.3% (active) |
| O=S(=O)(c1ccc(F)cc1)N1CC=C(c2ccccc2)CC1 | -8.32% (inactive) |
| Cc1csc(NC(=S)Nc2cccc(Cl)c2)n1 | 35.5% (active) |
| C=CCc1cccc2cc(C(=O)NC3CCCC3)c(=O)oc12 | 6.38% (inactive) |
| COc1cccc(Nc2ncccc2C(=O)O)c1 | 8.54% (inactive) |
| O=C(CCC(=O)OCc1cccc(C(=O)Oc2ccccc2)c1)Nc1cccc2ccccc12 | 9.55% (inactive) |
| CCc1c(O)nc(SCC(=O)Nc2ccccc2)n(C(C)CC)c1=O (stereo not given) | 48% (active) |
| O=C(NCCC(=O)N1O[C@@H]2C=C[C@H]1C2)OCC1c2ccccc2-c2ccccc21 | -4.15% (inactive) |
| CCOCc1nnc(NC(=O)CCC2CCCCC2)s1 | -2.53% (inactive) |
| NS(=O)(=O)c1ccc(CCNC(=O)c2ccc([N+](=O)[O-])cc2[N+](=O)[O-])cc1 | 5.05% (inactive) |
| COc1ccccc1-c1cc(NC(C)=O)c2ncc(-c3ccc(F)cc3)n2c1 | -10.4% (inactive) |
| O=C1c2ccccc2C(=O)N1CCc1nn[nH]n1 | -10.4% (inactive) |
| CN(C)S(=O)(=O)c1cccc(NC(=O)COC(=O)C2(c3ccccc3F)CCCC2)c1 | 4.77% (inactive) |
| Cc1cccc(NC(=O)COC(=O)CCc2ccccc2)c1C | -0.48% (inactive) |
| CCN(CC)S(=O)(=O)c1ccc(N2CCOCC2)c(NC(=O)C(C)Oc2ccc(F)cc2)c1 (stereo not given) | 3.55% (inactive) |
| C=CC1=C(C(=O)O)N2C(=O)[C@@H](NC(=O)/C(=N\OCC(=O)O)c3csc(N)n3)[C@H]2SC1 | 41% (active) |
| CCOc1ccc(NC(=O)CN(C)C(=O)Cc2sc(C)nc2-c2ccc(F)cc2)cc1OCC | -16.1% (inactive) |
| O=C(Cc1ccc(Cl)cc1)NC(=S)Nc1ccccc1O | 37.5% (active) |
| Cc1cc(=O)n(C)c(=O)n1CCCNc1ccccc1 | -0.23% (inactive) |
| COc1cc(/C=C/C(=O)OCC(=O)NCCCc2ccccc2)ccc1O | 7.53% (inactive) |
| COC(=O)c1c(C)oc2ccc(N(C(=O)Oc3ccccc3)S(=O)(=O)c3ccccc3)cc12 | 9.28% (inactive) |
